The values below come from PubChem BioAssay.

One may read the inhibition as the relative decrease from the control value, in per cent.

Values without a mark were called inactive. The rule behind the calls is not given here.

This test deals with Pantothenate synthetase (Mycobacterium tuberculosis (strain ATCC 25618 / H37Rv)) (UniProt P9WIL5). The experiment in a line: Recombinant Mtb pantothenate synthetase (PanC) inhibitors, coupled enzyme, confirmatory (AID 375).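 Note: 0% = full reaction with vehicle and 100% = no enzyme background.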 The note with it: coupled enzyme assay; at 10 µM, hits give high values.
Sequence of Pantothenate synthetase (Mycobacterium tuberculosis (strain ATCC 25618 / H37Rv)) (P9WIL5 whole entry, looked up): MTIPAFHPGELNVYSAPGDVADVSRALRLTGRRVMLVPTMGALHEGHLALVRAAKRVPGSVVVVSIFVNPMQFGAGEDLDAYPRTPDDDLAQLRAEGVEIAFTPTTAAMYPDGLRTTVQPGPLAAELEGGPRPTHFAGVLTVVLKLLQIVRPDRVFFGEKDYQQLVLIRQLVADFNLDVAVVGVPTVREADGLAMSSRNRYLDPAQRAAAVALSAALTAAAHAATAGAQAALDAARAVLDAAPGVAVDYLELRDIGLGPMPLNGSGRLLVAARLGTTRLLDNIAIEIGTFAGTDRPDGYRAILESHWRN
As to `Brc1ccc2[nH]ncc2c1`, the inhibition is 10%. As to `CCOC(=O)C1CCN(CC(=O)Nc2c(C(=O)OC)[nH]c3ccc(Cl)cc23)CC1`, the inhibition was 5%.

With `CC(C)C(=O)Nc1cccc(NC(=O)c2cccnc2)c1`, the inhibition was 1%. Next, `O=C(O)CCc1ccc(-c2ccc(Br)cc2)n1CC(=O)O`: 0%; `Cc1cc(O)c(C(C)C)cc1N=C1CSC(=O)N1`: 0%; `CCOC(=O)c1ccc(NS(=O)(=O)c2ccc(SC)cc2)cc1`: 0%. As for `CCOc1ccc(NC(=O)CN(C)S(=O)(=O)c2cccs2)cc1`, the inhibition was 13%. The same measure for `CC(C)(C)c1cc(C(=O)O)nn1-c1ccccc1`: 0%.

Turning to `Cc1nnc(SCC(=O)NCc2ccccc2)s1`, the inhibition was 0%. Turning to `CCCCNC(=O)c1cc(-c2ccc(F)cc2)on1`, the inhibition is 6%.

With `O=C(CCSc1nc(-c2ccco2)cc(C(F)(F)F)n1)NCCc1ccccc1`, the inhibition was 1%. Next, `C[N+]12CCC(CC1)C(OC(=O)C(O)(c1ccccc1)c1ccccc1)C2` (stereo not given): 0%; `Cc1ccc2[nH]c3c(=O)n(CCCN4CCN(C)CC4)cnc3c2c1`: 4%.

As for `COc1ccc(NC(=O)CN(c2ccc(C)cc2)S(C)(=O)=O)c(OC)c1`, the inhibition was 4%.

In the case of `O=P(O)(CCc1ccccc1)CN1CCCCC1`, the inhibition is 6%. Turning to `COc1ccc(-c2noc(C3CCCN(C(=O)CCc4ccccc4)C3)n2)cc1` (stereo not given), the inhibition is 0%.

With `Cn1c(C(=O)NCCCN2CCN(c3ccc(F)cc3)CC2)cc2c(=O)n(C)c3ccccc3c21`, the inhibition is 0%. Next, `CCOC(=O)C1CCN(S(=O)(=O)c2cccc(-c3csc(C)n3)c2)CC1`: 0%; `c1ccc(CNc2c3c(nc4ncnn24)CCCC3)nc1`: 0%; `CCc1c(C)nc(N)n2c(SCC(=O)N3CCCc4ccccc43)nnc12`: 2%. Consider `N#Cc1ccccc1Cn1c(=O)n(Cc2ccc(C(=O)NCc3ccco3)cc2)c(=O)c2ccccc21`, for which the inhibition was 0%. The same measure for `Cc1cc(=O)n2nc(N3CCCC(C(=O)N4CCN(C)CC4)C3)sc2n1` (stereo not given): 1%. For the compound `COCCn1nnnc1CN1CCC(Cc2ccccc2)CC1`, the inhibition is 0%. The same measure for `CC1=CC2=C(OC1N(C)C)c1cccc3cccc(c13)C2=O` (stereo not given): 5%; for `COc1ccc(NC(=O)CSC2=C(C#N)C(c3ccco3)C3=C(CCCC3=O)N2)c(OC)c1` (stereo not given): 16%. As to `Nc1c(S(=O)(=O)c2cccs2)c2nc3ccccc3nc2n1CC1CCCO1` (stereo not given), the inhibition is 0%. Next, `CC(OC(=O)c1ccco1)C(=O)NCc1cccs1` (stereo not given): 0%; `CCOc1ccc(C(=O)N(CN2CCCC2=O)c2ccc(C)cc2)cc1`: 0%. In the case of `Cc1cccc(NC(=O)c2cc(NC(=O)c3ccco3)ccc2N2CCCCC2)c1`, the inhibition is 2%. Take `CCOC(=O)C1=C(C)Nc2nnnn2C1c1c[nH]c2ccccc12` (stereo not given): the inhibition is 3%.

Regarding `COc1ccccc1-n1c(=O)c2c3c(sc2n2c(SC(C)C)nnc12)CCC3`, the inhibition is 1%. In the case of `CCOc1nc2ccccc2nc1NS(=O)(=O)c1ccccc1`, the inhibition is 1%. The same measure for `CCCCOc1ccc(-c2ncc(C(=O)OCC)c(N)n2)cc1`: 11%; for `CNC[C@H](O)c1cccc(O)c1`: 0%. The same measure for `Cc1[nH]c(=O)[nH]c(=O)c1S(=O)(=O)Nc1ccc(Oc2ccccc2)cc1`: 6%; for `Nc1nnc(C(=O)c2ccccc2N)s1`: 0%. As for `Cc1nc2ccc(S(=O)(=O)NC(C(=O)Nc3nccs3)C(C)C)cc2s1` (stereo not given), the inhibition was 0%.

`N#Cc1c(-c2ccc3c(c2)OCO3)csc1N`: the inhibition was 9%. Turning to `CN1CC[n+]2cnc3ccccc3c21`, the inhibition is 1%. In the case of `c1ccc(CN2CCN(CCCNc3ccc4nnc(-c5ccccc5)n4n3)CC2)cc1`, the inhibition is 10%.
